The values below come from PubChem BioAssay AID746 (The Scripps Research Institute Molecular Screening Center, 2007).

In all, about 60,000 compounds went through this assay and about 370 (0.62%) were called active. The sample holds actives, similar compounds and a random draw of the others, so the mix is not that of the screen. Unmarked numbers belong to inactive results. Cut-off read from the data, not from the text of the source: active = inhibition above about 17%; inactive = the rest.

For orientation: inhibition means the change of the read-out against control, counted positive when it falls.

Sequence of Mitogen-activated protein kinase 10 (Homo sapiens) (P53779 whole entry, looked up): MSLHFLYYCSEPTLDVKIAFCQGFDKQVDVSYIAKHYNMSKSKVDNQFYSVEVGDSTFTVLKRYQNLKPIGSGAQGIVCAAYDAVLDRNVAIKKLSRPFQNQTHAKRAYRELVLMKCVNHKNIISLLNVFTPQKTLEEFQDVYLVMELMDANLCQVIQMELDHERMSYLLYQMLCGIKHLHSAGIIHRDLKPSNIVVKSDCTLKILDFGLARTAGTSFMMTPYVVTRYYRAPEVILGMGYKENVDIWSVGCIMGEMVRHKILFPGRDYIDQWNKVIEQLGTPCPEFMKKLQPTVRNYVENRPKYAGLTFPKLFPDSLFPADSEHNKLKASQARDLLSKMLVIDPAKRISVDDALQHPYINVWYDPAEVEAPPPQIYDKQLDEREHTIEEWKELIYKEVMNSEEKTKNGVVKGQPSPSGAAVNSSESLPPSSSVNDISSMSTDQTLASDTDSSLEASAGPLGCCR

This assay concerns the target Mitogen-activated protein kinase 10 (Homo sapiens) (UniProt P53779). The assay is described as follows: inhibition of human JNK3 enzyme – biochemical, purified enzyme, primary screen (AID 746).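 Note: 0% = DMSO and 100% = reference inhibitor.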 To be noted: purified JNK3 kinase activity, HTS; at 8 µM; stronger effect = higher value.
Turning to `CCCOC(=O)Nc1ccccc1C(N)=O`, the inhibition is -5.47%.

On to `CCN(CC)S(=O)(=O)c1ccc2nc(COC(=O)c3n[nH]c4ccccc34)[nH]c2c1`, for which the inhibition was 95.8% (active).

As for `COC(=O)c1cc(Cl)c(NC(=O)c2ccco2)cc1OC`, the inhibition was -6.35%.

For `CCn1nc(C(=O)OCC(=O)N2c3ccccc3CC2C)c2ccccc2c1=O` (stereo unspecified), the inhibition is 1.01%.

Turning to `CCCc1cc(=O)[nH]c(SCC(=O)OCc2ccccc2)n1`, the inhibition is -3.94%.

On to `CCCC(=O)N=c1sc2cccc(F)c2n1C`, for which the inhibition was -1.7%.

`CC(=NCc1ccc2c(c1)OCO2)C1=C(O)c2ccccc2C1=O`: the inhibition was 12.4%.

As to `CC(=O)N1CCN(c2ccc(NCc3ccc(C(C)C)cc3)cc2)CC1`, the inhibition is -4.46%.

Turning to `COc1ccc(NC(C)=O)cc1NC(=O)CN1CCN(c2ccccn2)CC1`, the inhibition is 2.12%.

For the compound `COCCN1Cc2cccc(C(=O)Nc3ccccc3OC)c2C1=O`, the inhibition is 2.47%.

Consider `Cn1c(=O)[nH]c(=O)c2c1nc(N1CCN(CCO)CC1)n2CCSc1nc2ccccc2s1`, for which the inhibition is -3.17%.

For the compound `Cc1cc(C)n(C(=O)c2ccc(S(=O)(=O)N3CCCC3)cc2)n1`, the inhibition is 5.94%.

As to `CCN(c1ccccc1)S(=O)(=O)c1ccc(N)cc1`, the inhibition is 2.15%.

With `CCOc1cc(C(=O)Nc2ncccn2)cc(OCC)c1OCC`, the inhibition is -1.81%.

Turning to `CC(=NCc1ccco1)C1=C(O)c2ccccc2C1=O`, the inhibition is 32.9% (active).

With `COc1ccc(NC2CC(=O)N(C)C2=O)cc1` (stereo unspecified), the inhibition was -1.99%.

On to `Cc1cc(C(=O)O)c(S(C)(=O)=O)s1`, for which the inhibition is 0.82%.

Turning to `CCOc1ccc(C(=O)Nc2ccncc2)cc1`, the inhibition was 0.07%.

As for `CCOC(=O)N1CCN(C(=O)CSc2ccc(Cl)cc2)CC1`, the inhibition was -3.08%.

With `CCCC(=O)Nc1ccc2c(c1)nc1n2CCSC1`, the inhibition was -5.4%.

Consider `N#Cc1c(/N=C/N2CCCC2)oc(-c2ccccc2)c1-c1ccccc1`, for which the inhibition is -3.67%.

For the compound `CCn1c(SCCC(C)C)nnc1-c1c[nH]c2ccccc12`, the inhibition is 2.85%.

For `CCOC(=O)C1CCN(C(=O)Nc2ccc(Cl)cc2)CC1`, the inhibition was 3.13%.

In the case of `Cc1cc2c(=O)n(C)c(SCC(=O)c3cc4ccccc4o3)nc2s1`, the inhibition is -3.37%.

Consider `O=C(COc1ccccc1)NCCc1nc2ccccc2[nH]1`, for which the inhibition is 5.21%.

As to `C=CCNc1nnc(SCC(=O)N2CCCCC2)c2ccccc12`, the inhibition is -2.85%.

For `Cc1cc(C(=O)N2CCN(c3ccccn3)CC2)c(C)o1`, the inhibition is 2.54%.

Regarding `COc1ccc(C)c2sc(=NC(=O)c3ccc(C#N)cc3)n(C)c12`, the inhibition was 1.99%.

With `Cc1cccc(NC(=O)CSC(N)=O)c1C`, the inhibition is -3.12%.

Take `COC(=O)C(CC(=O)Nc1cc(C)ccc1C)Nc1ccccc1OC` (stereo unspecified): the inhibition is -2.33%.

With `O=C(COc1ncnc2ccccc12)NC(=O)NCc1ccccc1`, the inhibition is 1.94%.

Take `Cc1ccc(CNC(=O)CCCNC(=O)c2ccc(Cl)cc2)n1C`: the inhibition was 10.2%.

Regarding `CCOc1ccc2nc(N3CCCN(C(=O)Nc4ccccc4C)CC3)c(C#N)cc2c1`, the inhibition is 0.49%.

`C=CCNC(=O)CSc1nc2sc(C)c(C)c2c(=O)[nH]1`: the inhibition is -0.43%.

On to `CC(C)Cc1cc(C(=O)Nc2cc(Br)ccc2O)no1`, for which the inhibition is -4.9%.

For `CCSC1(SCC)N=C(N)C2(C#N)C(c3ccccc3)NC(C)=CC12C#N` (stereo unspecified), the inhibition is 0.03%.

Turning to `O=C(C1CCC1)N1CCc2cc(S(=O)(=O)NCc3cccnc3)ccc21`, the inhibition was -6.87%.

Turning to `CCOC(=O)c1cccc(NC(=O)CCc2c(C)nc3ncnn3c2C)c1`, the inhibition is 4.2%.

Consider `Cc1ccn2cc(-c3nonc3C)cc2c1`, for which the inhibition was 2.16%.

Turning to `CC(=O)NC(C)(C)C1CC=C(C)/C(=N\O)C1` (stereo unspecified), the inhibition was 0.98%.

Turning to `CC(=O)c1c(C)n([O-])c2ccccc2[n+]1=O`, the inhibition is -1.64%.

For the compound `COc1ccc(CCN(C)C(=O)C2CCCN(Cc3ccc(OC)c(OC)c3)C2)cc1OC` (stereo unspecified), the inhibition is 4.04%.

Regarding `NC(=O)CSc1c[nH]c2ccccc12`, the inhibition is 6.99%.

With `COc1ccc(NC(=O)c2c(SC)nsc2SC)cc1`, the inhibition was -3.4%.

On to `CCCOc1ccc(C2c3c(oc4cc(C)c(C)cc4c3=O)C(=O)N2CCCN2CCOCC2)cc1` (stereo unspecified), for which the inhibition is 3.64%.

With `COc1cc(C(=O)Nc2nccs2)cc(OC)c1OC`, the inhibition was 8.3%.

`CC1CSc2nnc(CCc3ccccc3)n21` (stereo unspecified): the inhibition is 16.5%.

Take `O=C(O)Cc1ccc(NC(=O)C2CCCCC2C(=O)O)cc1` (stereo unspecified): the inhibition is 3.04%.

For `COc1ccc(O)c(C=Nc2cc(C)on2)c1`, the inhibition was 0.04%.

`CCOC(=O)N1CCN(S(=O)(=O)c2cc3c(cc2C)NC(=O)CO3)CC1`: the inhibition is 1.04%.

As to `CNC(=O)c1nnn(-c2ccccc2)c1C(=O)NC`, the inhibition was -3.49%.

For the compound `COC(=O)c1c(NC(=O)CCN2CCOCC2)sc2c1CCCC2`, the inhibition was -3.4%.

For `COC(=O)c1cc(NC2c3ccccc3C(=O)N2c2ccc(Cl)cn2)cc(C(=O)OC)c1` (stereo unspecified), the inhibition is 1.5%.

As to `COc1cccc(OC)c1C(=O)Nc1nnc(C(C)C)s1`, the inhibition was -2.05%.

Regarding `CC1=C(C)CC2C(=O)N(c3cccc4ccccc34)C(=O)C2C1` (stereo unspecified), the inhibition was 0%.

In the case of `CCc1ccc(-c2nnn(Cc3nc4ccccc4s3)n2)cc1`, the inhibition is -6.35%.

For the compound `Cc1ccc(Oc2ccc(N)cc2)cc1`, the inhibition was 6.53%.

For the compound `Cc1ccnc(N2CCN(C(=O)CSc3nc4ccccc4nc3N3CCCCC3)CC2)c1`, the inhibition was 6.1%.

In the case of `Oc1c(C(c2cccs2)N2CCN(c3ccc(F)cc3)CC2)sc2ncnn12` (stereo unspecified), the inhibition is 1.85%.

As to `O=C(CSC1=NCCS1)Nc1nc(-c2ccccc2)cs1`, the inhibition was 0.48%.

As to `CCCc1[nH]nc2c1C(c1ccc(OC(=O)c3ccco3)cc1)C(C#N)=C(N)O2` (stereo unspecified), the inhibition is 6.15%.

Consider `CC(=O)Oc1ccc(C)cc1N1C(=O)c2ccc(C(=O)O)cc2C1=O`, for which the inhibition is 0.63%.

As for `CCOC(=O)c1c(NC(=O)c2cccs2)sc(C)c1C`, the inhibition was 6.19%.

Turning to `CC(=O)c1sc2nc(SCC(=O)N3CCCCC3)[nH]c(=O)c2c1C`, the inhibition is 19.7% (active).

With `Cc1cc(C)c(S(=O)(=O)NCCCN2CCOCC2)cc1Br`, the inhibition was -5.01%.

Regarding `C=C(C)Cn1c(N2CCCC2)nc2c1c(=O)[nH]c(=O)n2C`, the inhibition was 2.48%.

For `Cc1cn(COC/C=C/c2ccccc2)c(=O)[nH]c1=O`, the inhibition was -1.97%.

With `O=C(Cn1[nH]c(=O)c2ccccc2c1=O)Nc1cccc(-c2nnc3n2CCCCC3)c1`, the inhibition was -2.76%.

Regarding `CCc1ccccc1NC(=O)c1cccs1`, the inhibition is 6.07%.

For `Cc1ccsc1C(=O)OCC(=O)c1cc(C)n(CC2CCCO2)c1C` (stereo unspecified), the inhibition is 1.34%.

`Cc1cc(N2CCCC2)n2nc(C)c(-c3ccccc3)c2n1`: the inhibition was -0.31%.

As to `Cc1nc2c(-c3ccc(F)cc3)c(C)nn2c(C)c1CCC(=O)N1CCN(c2ccccn2)CC1`, the inhibition was 1.08%.

In the case of `O=c1c2c(nc3n1CCCCC3)sc1c(O)cccc12`, the inhibition was 19.3% (active).

As for `COc1ccc(-c2cc(C(=O)NC(C(=O)O)C(C)C)c(C)o2)cc1OC` (stereo unspecified), the inhibition was 1.2%.

`Brc1ccc(OCCn2ccnc2)cc1`: the inhibition was 1.14%.

As to `CCC(c1nnnn1C1CCCC1)N1CCN(C(=O)c2ccco2)CC1` (stereo unspecified), the inhibition is -1.42%.

Turning to `Clc1ccc(Cc2nnc(-c3cccs3)o2)cc1`, the inhibition is 2.19%.

As to `Cn1cccc1Cc1nnc(SCC(=O)NCc2ccc3c(c2)OCO3)n1CCc1ccccc1`, the inhibition was -1.11%.

For `COc1ccc(COC(=O)c2n[nH]c3ccccc23)cc1F`, the inhibition is 54.8% (active).

As to `CCc1ccccc1N(CC(=O)N1CCN(c2ccccc2F)CC1)S(C)(=O)=O`, the inhibition was 2.83%.

Regarding `O=C(CSc1nc2c(cnn2-c2ccc(F)cc2)c(=O)[nH]1)N1CCCCCC1`, the inhibition is 1.45%.

With `O=C(C1CCN(c2nnc(-n3cccc3)s2)CC1)N1CCc2ccccc2C1`, the inhibition is -2.74%.

With `Cc1cc(=O)n2c3c(cccc13)CCC2`, the inhibition was 6.82%.

For `Cc1nc2ccccc2cc1O`, the inhibition is -3.12%.

On to `CCC(C)NC(=O)N[C@@H](CCSC)C(=O)O` (stereo partly specified), for which the inhibition is 1.22%.

Regarding `COc1c(O)cccc1-c1nnn(CCC(=O)OCC(=O)c2ccccc2)n1`, the inhibition is 0.11%.

As for `Cc1ccc(C(=O)COc2cccc(NC(=O)c3ccco3)c2)cc1`, the inhibition was 0.83%.

In the case of `Cc1ccc2c(c1)C(O)(CC(=O)c1cccnc1)C(=O)N2` (stereo unspecified), the inhibition is 4.44%.

As for `O=S(=O)(NCCOc1cccc2cccnc12)c1ccc(F)cc1`, the inhibition was -0.52%.

With `CN(c1nc2ccccc2n2c(-c3ccco3)nnc12)S(=O)(=O)c1ccccc1`, the inhibition is -4.26%.

As for `CCOC(=O)c1sc2nc(CSCC(=O)OCc3ccc(C(=O)OC)o3)[nH]c(=O)c2c1C`, the inhibition is 0.98%.

Regarding `O=P(O)(CP(=O)(c1ccccc1)c1ccccc1)c1ccccc1`, the inhibition is -5.23%.

Regarding `Cc1ccc2oc(=O)c3cnn(CC(=O)N4CCCCCC4)c3c2c1`, the inhibition was 0.73%.

On to `CC(=O)c1ccc(N2C(=NC(=O)C(C)C)SC3CS(=O)(=O)CC32)cc1` (stereo unspecified), for which the inhibition was 3.06%.

With `CC(CN1CCCCC1)OC(=O)c1ccccc1Cl` (stereo unspecified), the inhibition was 2.81%.

Consider `O=C(OC(C(=O)NC1CCCC1)c1ccc(F)cc1)c1ccno1` (stereo unspecified), for which the inhibition was -3.98%.

Regarding `O=C(NCC12CC3CC(C1)CC(CNC(=O)N1CCCC1)(C3)C2)N1CCCC1`, the inhibition is 2.23%.

For `O=C1NC(c2ccncc2)Nc2sc3c(c21)CCCC3` (stereo unspecified), the inhibition is 4.12%.

`O=S(N1CCCCCC1)C12CC3CC(CC(C3)C1)C2` (stereo unspecified): the inhibition was 8.25%.

`Fc1ccc(OCc2nn3c(Cn4nnc5ccccc54)nnc3s2)cc1`: the inhibition was -2.42%.

Consider `COc1cc(Br)cc(/C=N/c2ncn[nH]2)c1O`, for which the inhibition is -2.89%.

As to `COC(=O)c1[nH]c2ccccc2c1NS(=O)(=O)c1ccc(OC)cc1OC`, the inhibition was 2.86%.

Consider `CCOC(=O)CC1C(=O)NCCN1C(=O)COc1ccc(Br)cc1C` (stereo unspecified), for which the inhibition was 1.6%.

Take `CCOc1ccccc1C1NC(=O)NC(C)=C1C(=O)OCc1ccco1` (stereo unspecified): the inhibition was 2.09%.

`O=C1C(C=NCC2CCCO2)=C(O)c2ccccc21` (stereo unspecified): the inhibition was 3.41%.

In the case of `O=C(CSc1nnc(Cc2ccccc2)n1-c1ccccc1)N1CCOCC1`, the inhibition was -3.48%.

`O=C(Nc1cccc2cccnc12)c1cccc(N2C(=O)CCC2=O)c1`: the inhibition was 4.05%.

Consider `CCOc1ccc(CCNC(=O)C2CCN(c3ccc(N4CCOCC4)nn3)CC2)cc1OCC`, for which the inhibition is -3.01%.

For `O=C(O)c1cccc2c1C(=O)N(C1CCCCC1)C2`, the inhibition is -0.07%.

`CCCn1c(SCC(=O)Nc2c(C)cccc2C)nnc1C(C)C`: the inhibition is -2.91%.

As to `CCOC(=O)c1cc2sccc2n1Cc1ccc(C#N)cc1`, the inhibition is 4.65%.
